This is a sample that favours compounds with a hit; in the whole collection about 7.5% have one here.
Luc counter: counter-screen: inhibitors of Kinase-Glo firefly luciferase; 200,000 compounds, 0.28% hits; Potency, µM (top dose mostly 38.3 µM), without a hit: at the top dose activity change, negative = inhibition, hits mostly inhibitors; Kinase-Glo luciferase, ATP luminescence, 8 min; Q27757; also: % is scaled to controls: 0 for no effect and ±100 for the full control effect; nearly all actives have a fitted effect of over 60% in size
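Compound is pinned into ATP-containing buffer (10 uM ATP, imidazole pH 7.2, 7 mM MgCl2). Kinase-Glo luciferase reagent is then added. Light output is recorded following an 8-min room-temperature incubation.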
NPC1 prom act: NPC1 promoter activation; Huh7 NPC1 promoter luciferase reporter, 24 h; Potency, µM (titrated, usually from 9.22 µM), inactives show at the highest dose activation, actives largely listed as activators; 320,000 compounds, 2.4% hits; AID 485313; also: % of control where 0% means no effect; nearly all actives have a fitted effect of over 60% in size
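Huh7 reporter cells (NPC1 promoter driving luciferase) are dosed with compound for 24 h at 37 °C, 5% CO2; luciferase detection reagent is then added and luminescence measured after 10 min at ambient temperature.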
SMN2 splice enh: SMN2 splice variant enhancement. HEK293 SMN2-luciferase splicing reporter, luminescence, 30-36 h. Potency, µM (doses to about 46.1 µM), for the others: top-dose activity change, positive = activation, hits mostly activators. 210,000 compounds, 2.8% hits. AID 1458; also: % of control where 0% means no effect; nearly all actives have a fitted effect of over 55% in size
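HEK293 cells carry an SMN2 minigene-luciferase reporter in which exon 7 inclusion puts luciferase in frame. Cells were seeded at 2000 cells/well, attached for 10-12 hours, then exposed to compounds for 30-36 hours at 37C before ONE-Glo luminescence.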
ELG1 genotoxic: genotoxicity induction in ELG1-luciferase HEK293T cells; HEK293T ELG1-luciferase reporter, luminescence, 16 h; Potency, µM (doses to about 46 µM), for the others: top-dose activity change, positive = activation, usual class: activators; 330,000 compounds, 1.3% hits; AID 504466; also: % of control where 0% means no effect; nearly all actives have a fitted effect of over 60% in size
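Luminescence read-out: rising ELG1-luciferase signal, reflecting elevated ELG1 protein under genetic stress, flags genotoxic compounds. Cells were treated for 16 hr at 37 °C before ONE-Glo detection.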
FLuc counter: inhibits or activates purified firefly luciferase, miR-21 counter-screen; purified FLuc, Km substrates, luminescence inhibition; Potency, µM (highest dose often 57.5 µM), for inactives: at the top dose activity change, negative = inhibition, usual class: inhibitors; 360,000 compounds, 6.9% hits; AID 588342;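 also: plate controls were vehicle for no effect and reference inhibitor for full effect; nearly all actives have a fitted effect of over 55% in size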
Target sequence (P08659 whole entry, looked up): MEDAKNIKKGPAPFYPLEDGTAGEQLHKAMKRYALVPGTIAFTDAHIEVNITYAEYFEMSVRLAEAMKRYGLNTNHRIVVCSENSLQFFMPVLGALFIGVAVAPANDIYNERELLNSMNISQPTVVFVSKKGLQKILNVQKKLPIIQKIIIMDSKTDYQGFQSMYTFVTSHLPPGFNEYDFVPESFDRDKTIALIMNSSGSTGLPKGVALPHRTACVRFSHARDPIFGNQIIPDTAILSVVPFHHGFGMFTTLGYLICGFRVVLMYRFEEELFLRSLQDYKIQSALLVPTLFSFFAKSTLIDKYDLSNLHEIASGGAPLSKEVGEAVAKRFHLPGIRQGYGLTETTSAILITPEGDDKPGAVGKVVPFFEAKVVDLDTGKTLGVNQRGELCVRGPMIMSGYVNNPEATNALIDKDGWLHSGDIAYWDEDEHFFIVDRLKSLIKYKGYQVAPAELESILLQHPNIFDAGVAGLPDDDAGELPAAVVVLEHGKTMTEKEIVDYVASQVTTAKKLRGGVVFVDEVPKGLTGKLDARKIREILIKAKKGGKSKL
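Purified P. pyralis luciferase, 10 nM final, with Km-level 10 uM D-luciferin and 10 uM ATP in 50 mM Tris acetate pH 7.5, 10 mM Mg acetate, 0.01% Tween-20, 0.05% BSA; 6-point qHTS titration about 60 µM downward; luminescence read.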
Rab9 prom act: activates the Rab9 promoter | Huh7 Rab9 promoter-luciferase reporter, luminescence, 24 h | Potency, µM (titrated, usually from 9.22 µM), inactives show at the top dose activation, negative = inhibition, hits mostly activators | 320,000 compounds, 2.8% hits | AID 485297; also: % of control where 0% means no effect; nearly all actives have a fitted effect of over 60% in size
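Cells were plated at 1500 per well in reduced-serum medium with 10% FBS and left 2 h. Compound in DMSO was then added for 24 h at 37 °C. Reporter signal was read by luminescence after 10 min with luciferase detection reagent.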
* = called active by the depositor; ? = inconclusive; · = not tested or not shown; [ ] = remark or other dose. Calls follow the shape of the dose curve; as a rule, active = well fitted curve in the direction sought with a large enough effect; inconclusive = small, poorly fitted or top-dose-only effect, or another doubt; inactive = no such curve, though single readings can be large; an effect the other way counts as inactive or inconclusive. Potency is read from the fitted curve at half-maximal effect.

SMILES | Luc counter | NPC1 prom act | SMN2 splice enh | ELG1 genotoxic | FLuc counter | Rab9 prom act
CN(NS(=O)(=O)c1ccc(Cl)cc1)c1ncc(C(F)(F)F)cc1Cl | -1% | -2% | 12% | 0% | -1% | 1%
CCn1c(/C=C/c2ccccc2)nc2ccccc21 | 10µM* | 2µM* | 7.1µM* | ? | 0.6µM* | 1.3µM*
Oc1[nH]c2ccccc2c1C=Nc1ccc2c(c1)OCCO2 | · | ? | · | ? | 0.85µM* | 1.4µM*
COc1ccc(-c2csc(-c3[nH]cnc3N)n2)cc1 | -6% | -5% | ? | ? | ? | -1%
Cc1c2cnn(CC(=O)N3CCN(c4ccccc4)CC3)c(=O)c2c(C)n1Cc1ccccc1Cl | · | · | -1% | · | -16% | ·
CC(NC(=O)c1ccccc1NS(=O)(=O)c1ccc(CCC(=O)O)cc1)c1ccccc1 (stereo not drawn) | · | -1% | · | 3% | -1% | 4%
Cc1cccc(Nc2ncc3c(n2)CC(C)CC3=O)c1 (stereo not drawn) | -7% | 3.5µM* | 11µM* | 4.6µM* | 9.5µM* | 3.5µM*
COc1ccc(CNC(=O)c2cc3cccc(O)c3oc2=N)cc1 | · | -3% | · | ? | ? | -3%
O=C1c2nc3cc(-c4ccco4)[nH]n3c(=O)c2CN1C1CCCCC1 | · | 28% | · | ? | 2.4µM* | 14%
Cc1cc(C)n(CCc2nc3c4ccccc4nc(N4CCN(c5ccccc5)CC4)n3n2)n1 | · | · | -9% | · | -7% | ·
c1ccc(-c2csc(N3CCSCC3)n2)cc1 | -1% | 13% | 7% | 0% | 24µM* | ?
CCC(=O)N1c2ccc(S(=O)(=O)N3CCCCCC3)cc2CC1C (stereo not drawn) | · | · | 8% | · | -8% | ·
C[C@H](NC(N)=O)C(=O)Nc1ccc(OCc2ccccc2)cc1 | 0% | ? | 16µM* | 14% | ? | 3.5µM*
Cc1ccccc1OCC(=O)Nc1ccc(C(=O)OCc2cc(=O)n3c(C)csc3n2)cc1 | · | · | · | · | 0% | ·
CN(C)c1ccc(CNC(=O)c2ccc(Cn3c(=O)c4cccn4c4cccnc43)cc2)cc1 | · | · | · | · | 0% | ·
COc1ccc(O)c(/C=N/Nc2nc3ccccc3[nH]2)c1 | -5% | 5% | ? | ? | 6.7µM* | ?
CCN(CC)c1ccc(-c2nn3c(-c4n[nH]c5c4CCC5)nnc3s2)cc1 | -6% | -9% | 4% | 1% | 21µM* | -13%
O=C(NNC(=O)c1ccccc1OCc1ccccc1)c1ccccc1O | · | -13% | · | 6% | 19µM* | -20%
Cc1sc(NC(=O)c2cccnc2)nc1-c1ccccc1 | 1% | -2% | 1% | 1% | -8% | 0%
COc1ccc(C(=O)O)c(OC)n1 | · | 12% | · | -8% | -2% | -27%
N=C1/C(=C\c2ccc(OC(=O)c3ccccc3)cc2)C(=O)N=C2SC(N3CCOCC3)=NN12 | · | -3% | · | 12% | ? | 4%
C=CCNC(=S)NNC(=O)COc1ccc(Br)cc1 | 0% | 3% | 1% | 0% | -17% | -4%
O=C(/C(=N\Nc1ccc(Br)cc1)Sc1nnnn1-c1ccccc1)c1ccccc1 | 0% | -2% | 14% | -5% | 0% | -10%
O=C(Nc1ccc(F)cc1)Nc1cccnc1 | · | 10% | · | 1% | 17µM* | 4%
COc1ccc(C(=O)Nc2nnc(SCC(=O)NC3CC3)s2)cc1 | · | 1.4µM* | · | ? | 1.2µM* | 2.5µM*
SMILES | Luc counter | NPC1 prom act | SMN2 splice enh | ELG1 genotoxic | FLuc counter | Rab9 prom act
O=[N+]([O-])c1ccc(O)c(N=Cc2sc3ccccc3c2O)c1 | -23% | 15% | -77% | 13% | 11µM* | -17%
CCN(CC)CCNC(=O)c1cc(Br)c(N)cc1OC | -1% | 0% | -11% | -10% | 0% | -2%
O=C(CSc1cn(CCNC(=O)c2cccc(C(F)(F)F)c2)c2ccccc12)Nc1ccc2c(c1)OCCO2 | · | · | -40% | · | -17% | ·
Cc1cccc(Nc2nnc(SCC(=O)Nc3cccc(S(=O)(=O)N4CCCCC4)c3)s2)c1 | -2% | 14% | 0%[1.84 µM] | 13% | 2.7µM* | 4%
c1ccc(-n2ncc3c(NCCN4CCCCC4)ncnc32)cc1 | 0% | ? | 10% | ? | 19µM* | ?
CCCOC(=O)c1ccc(NC(=O)c2ccc(Br)o2)cc1 | -3% | 26% | -1% | ? | 17µM* | 27%

Assay outcomes (PubChem BioAssay)
